Screening data as filed in PubChem.
A selection: hits, their analogues and other compounds. The true share with any hit is near 3.7%.
tim23-1 inh – tim23-1 yeast growth inhibition; 330,000 tested, 1.3% active; S. cerevisiae tim23-1 growth, BacTiter-Glo luminescence, 24 h; inhibition, % at 20 µM;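 active means growth inhibition of the mutant yeast at or above 50%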;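 further: temperature-sensitive mutant grown at 25 °C; plate controls were DMSO-treated mutant yeast for no effect and medium wells lacking yeast for full effect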
NLRP3 yeast inh – inhibitors of NALP3 inflammasome in yeast | Yeast reconstituted NLRP3/ASC/caspase-1, beta-gal luminescence, 24 h | inhibition, % at 10 µM | 330,000 tested, 0.39% active;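 active means inhibition of 50% or more; inactive means inhibition below 50%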;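 further: plate controls were induced DMSO wells for no effect and uninduced yeast grown without galactose for full effect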
tim10-1 inh – growth inhibitors of tim10-1 mutant yeast. 330,000 tested, 2.2% active. inhibition, % at 20 µM. S. cerevisiae tim10-1 ts strain growth, BacTiter-Glo, 24 h;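 active means inhibition of at least 40%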;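 further: mutant grown at 25 °C; 0% = DMSO wells with yeast and 100% = wells holding no yeast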
PfHsp90 yeast 2 – growth inhibition of yeast expressing Plasmodium Hsp90 | S. cerevisiae expressing PfHsp90, BacTiter-Glo ATP, 48 h; yeast lacking PDR1 and PDR3 efflux regulators | inhibition, % at 9.4 µM | 310,000 tested, 0.32% active;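 active means every replicate shows inhibition above about 80%, whatever the replicate mean, limit read from the data; inconclusive means mean inhibition reaches the set limit but some replicate falls short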;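 further: 0% = DMSO neutral controls and 100% = 20 µM radicicol positive controls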
TIM10 inh – growth inhibitors of TIM10 yeast strain; 330,000 tested, 1.4% active; S. cerevisiae TIM10 strain growth, BacTiter-Glo luminescence, 24 h; inhibition, % at 10 µM;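 active means inhibition of 40% or more at the single tested concentration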;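 further: wild-type TIM10 isogenic control strain grown at permissive 25 °C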
tim23-1 confirm – tim23-1 yeast growth inhibition, confirmed | shares compounds with tim23-1 inh | S. cerevisiae tim23-1 growth, BacTiter-Glo luminescence, 24 h | inhibition, % at 20 µM | 4,400 tested, 83% active | AID 463218;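 active means inhibition above about 39% in either of two replicate wells at 20 µM, limit read from the data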;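 further: temperature-sensitive tim23-1 mutant grown at 25 °C; 0% = DMSO wells with yeast and 100% = medium wells without yeast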
An asterisk follows results filed as active; ? = inconclusive; nt = not tested or not shown.

SMILES	tim23-1 inh	NLRP3 yeast inh	tim10-1 inh	PfHsp90 yeast 2	TIM10 inh	tim23-1 confirm
CC(=O)Nc1ncnc2c1c(-c1ccc(Cl)cc1)nn2C(C)(C)C	52*	49	-2	-20	17	48*
O=C(O)CN1C(=O)/C(=C\c2cc(Br)ccc2OCc2ccc([N+](=O)[O-])cc2)SC1=S	53*	16	-5	-54	30	71*
c1ccc(N/N=C(\Cc2ncc[nH]2)c2ccccc2)cc1	21	6	13	14	20	nt
O=C(O)C1CCCCN1C(=O)c1ccc(S(=O)(=O)N2CCCCCC2)cc1 (stereo not drawn)	-3	-1	9	-9	-1	nt
COc1ccc(OC)c(NC(=O)c2csc(Cl)c2OC)c1	59*	22	23	-9	26	44*
CC1=C(C(=O)OC(C)C)C(c2cncc(-c3ccc(F)cc3)c2)C(C#N)=C(N)O1 (stereo not drawn)	50*	14	34	1	35	38
CC(C)N=c1c([N+](=O)[O-])nn(C)n1O	-8	18	-10	-3	-6	nt
O=C(CN1C(=O)S/C(=C/c2ccncc2)C1=O)Nc1ccccc1	53*	18	31	10	34	51*
COc1ccc(O)c(C(=O)c2cnn(C(=O)c3cccc(N(C)C)c3)c2)c1	58*	7	2	-31	26	57*
Nc1cc(=O)[nH]c(SCc2cccc3ccccc23)n1	29	2	-8	-25	11	nt
Nc1cc(-c2ccccc2)nn1Cc1ccc(Cl)cc1	50*	23	30	22	15	27
COc1ccccc1NS(=O)(=O)c1ccc2[nH]c(=S)oc2c1	-9	10	-15	nt	-7	nt
CCCCN(C(=O)c1ccc(C)c(S(=O)(=O)N2CCOCC2)c1)c1c(N)n(CC(C)C)c(=O)[nH]c1=O	5	4	1	nt	-1	nt
COc1cccc(C(=O)NC(=S)N2c3ccccc3CC2C)c1OC (stereo not drawn)	51*	23	22	6	37	54*
CCCC(=O)C1=C(O)C(C(=O)OC)C(C)(C)CC1=Nc1ccc(C)cc1 (stereo not drawn)	38	15	26	17	15	nt
O=C(COc1ccc2cc(Br)ccc2c1Br)N1CCOCC1	32	28	18	-16	4	nt
CCOC(=O)C1CCN(S(=O)(=O)c2ccc3c(c2)CC(C)N3C(=O)C2CCC2)CC1 (stereo not drawn)	51*	-1	27	10	38	43*
Nc1cc(S(=O)(=O)Nc2ccccc2Cl)ccc1N1CCCCC1	58*	4	36	-50	31	62*
O=C(c1cc(COc2ccc(F)cc2Cl)on1)N1CCCCCC1	49	31	37	-13	-4	nt
Nc1nc(SCC(=O)Nc2ccc([N+](=O)[O-])cc2)[nH]c(=O)c1NC(=O)c1ccc(Br)o1	-21	11	-16	-9	-11	nt
CC(=O)[C@H]1CC[C@H]2[C@@H]3CC=C4C[C@@H](O)CC[C@]4(C)[C@H]3CC[C@]12C	15	47	18	-20	4	nt
Cc1ccc(S(=O)(=O)/N=C/c2cc(Br)ccc2O)cc1	36	-5	10	5	13	nt
CCn1cc(C(=O)NCCCN2CCCC(C)C2)c(=O)c2cc(S(=O)(=O)N(C)C3CCCCC3)ccc21 (stereo not drawn)	4	4	2	9	-3	nt
CC1CCC(NC(=O)CSc2nncn2C)CC1 (stereo not drawn)	-4	7	-10	nt	-1	nt
CCCC(=O)n1nc(-c2ccco2)nc1SCc1ccccc1	54*	-2	35	-7	36	52*
SMILES	tim23-1 inh	NLRP3 yeast inh	tim10-1 inh	PfHsp90 yeast 2	TIM10 inh	tim23-1 confirm
CC1CCCCC12NC(=O)N(CC(=O)Nc1ccccc1N1CCOCC1)C2=O (stereo not drawn)	15	1	-9	-1	8	nt
O=C(Oc1ccc(=O)n(-c2ccccc2)n1)c1ccc(Cl)cc1	60*	-4	23	-29	24	43*
CN(C)c1cccc(C(=O)n2cc(C(=O)c3cc(F)ccc3O)cn2)c1	57*	-1	35	1	18	68*
CC(=O)Nc1ccc(NC(=O)C2CC(=O)N=C(N)S2)cc1 (stereo not drawn)	9	1	2	1	1	nt
CC(=O)Nc1ccc(-c2c(C)cc3oc(=O)cc(-c4ccccc4)c3c2C)cc1	50*	nt	28	-61	3	33
O=C(Nc1ncc(Cc2cccc([N+](=O)[O-])c2)s1)c1ccco1	3	35	2	-8	17	nt
CC(C)(C)Nc1nc(Cl)nc(Nc2ccccc2)n1	48	-12	-5	-36	1	nt
Clc1cccc(CSc2nnc(-c3ccccn3)n2Cc2ccco2)c1	52*	-54	33	nt	40	57*
Cn1c(C=O)c(-c2ccc3c(c2)OCCO3)c2ccccc21	53*	12	27	-47	27	53*
CCN1C(=O)/C(=C/c2nc3ccccc3c(=O)n2-c2ccc(C)cc2)c2ccccc21	52*	16	40	-11	10	41*
COC(=O)c1ccc(Nc2cc(C)nc(-c3ccccc3O)n2)cc1	4	4	18	3	2	nt
NCCC(=O)NC[C@H]1O[C@@H](n2cnc3c(N)ncnc32)[C@H](O)[C@@H]1O	22	nt	-4	-9	-13	nt
CCOc1ccc(NC(=O)CC2C(=O)N(CC)C(=S)N2NC(=O)c2ccncc2)cc1 (stereo not drawn)	3	-5	-13	-13	-18	nt
COc1ccc(NC(=S)NCCSc2ccc(Cl)cc2)c(OC)c1	50*	11	34	-18	32	42*
O=S(=O)(Nc1cccc(-c2nc3cccnc3s2)c1)c1ccc2c(c1)OCCO2	58*	3	39	-23	29	52*
CC(=O)NC1CCCN(O)C(=O)/C=C(\C)CCOC(=O)C(NC(C)=O)CCCN(O)C(=O)/C=C(\C)CCOC(=O)C(NC(C)=O)CCCN(O)C(=O)/C=C(\C)CCOC1=O (stereo not drawn)	-13	17	-12	nt	1	nt
COCC(=O)N/N=C\c1ccccc1OC/C=C/c1ccccc1	51*	9	25	-28	19	39*
COC(=O)Cc1cn(-c2ncc(C(F)(F)F)cc2Cl)c2ccccc12	15	24	1	-6	12	nt
CS(=O)c1ccccc1-c1nc(-c2cc(C(F)(F)F)cc(C(F)(F)F)c2)no1 (stereo not drawn)	16	1	3	-1	19	nt
COC(=O)CC1COc2ccccc2N1S(=O)(=O)c1ccc(Br)cc1 (stereo not drawn)	53*	-25	18	-28	19	36
N#CC1=C(N)c2ccccc2CC12CCCCC2	51*	-8	8	-29	20	41*
Cc1ccc(S(=O)(=O)c2c(C)nn(C(C)(C)C)c2OC(=O)c2cccs2)cc1	51*	12	30	2	24	39
CC1(C2CC2)NC(=O)N(CC(=O)Nc2ccccc2C#N)C1=O (stereo not drawn)	-3	6	-1	nt	4	nt
COc1cc(NC(=O)c2ccc(S(=O)(=O)N(C)c3ccccc3OC)cc2)cc(OC)c1	29	-3	19	20	17	nt
COc1ccc(Nc2nc(N)c([N+](=O)[O-])c(NC3CCCCC3)n2)cc1	62*	25	39	-101	23	52*
O=S(=O)(c1ccc2c(c1)OCCO2)N1C[C@@H]2C[C@H]1CN2S(=O)(=O)c1c(F)cccc1F	21	2	14	9	-2	nt
